CHX counter: counter-screen for Shiga toxin inhibitors: cycloheximide protein synthesis inhibition; cell reporter, cycloheximide protein synthesis inhibition counterscreen; max response, %; actives 12% (n = 300,000); in the data active means max response mostly above about 13%, no sharp cut-off; inactive means mostly below about 14%; further: read at 38.3 µM for the half of the compounds with a filed dose; 0% is about no effect
Shiga toxin inh: Shiga toxin inhibition; Vero cells, Shiga toxin protein synthesis inhibition reporter; inhibition, % at 38.7 µM; actives 9.2% (n = 290,000); in the data active means inhibition mostly above about 28%, no sharp cut-off; inactive means mostly below about 43%; further: 0% is about no effect
Pf growth 96h: P. falciparum growth inhibition at 96 hour, primary screen for plastid delayed-death inhibitors; P. falciparum luciferase reporter growth, 96 h; Potency, µM (titrated, usually from 28.7 µM), inactives show top-dose activity change, negative = inhibition, most hits filed as inhibitors; actives 6.9% (n = 320,000); AID 504834; further: potency means the concentration at half of the fitted maximal effect; on the % scale 0 is the no-effect control and ±100 the full control effect
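P. falciparum expressing integrated firefly luciferase grown in erythrocytes (2% hematocrit, 0.05% parasitemia final) with compounds for 96 hours at 37 C, 5% CO2. Growth inhibition read as loss of luminescence after adding luciferase detection reagent.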
Lassa entry inh: Lassa virus entry inhibition. actives 1.2% (n = 300,000). AID 540256. Lassa virus pseudotype entry inhibition, cell reporter. Potency, µM (titrated, usually from 37.9 µM), without a hit: top-dose activity change, negative = inhibition, actives largely listed as inhibitors; calls by dose curve; tested in HEK293 cells; further: potency means the concentration at half of the fitted maximal effect; on the % scale 0 is the no-effect control and ±100 the full control effect; nearly all actives have a fitted effect of over 50% in size
Marburg entry inh: blocks Marburg virus binding to or entry into cells; Marburg virus pseudotyped entry inhibition, cell reporter; Potency, µM (doses to about 37.8 µM), for inactives: at the highest dose activity change, negative = inhibition, hits mostly inhibitors; actives 1.8% (n = 300,000); AID 540276; calls by dose curve; tested in HEK293 cells; further: potency means the concentration at half of the fitted maximal effect; on the % scale 0 is the no-effect control and ±100 the full control effect
Pf growth 48h: inhibits P. falciparum growth in the first generation, 48 h | AID 504832 | P. falciparum luciferase growth in erythrocytes, 48 h | actives 5.9% (n = 310,000) | Potency, µM (series often up to 28.7 µM), inactives show at the top dose activity change, negative = inhibition, actives largely listed as inhibitors; further: potency means the concentration at half of the fitted maximal effect; on the % scale 0 is the no-effect control and ±100 the full control effect
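Parasite viability was followed by luminescence of a genomically integrated firefly luciferase. Cultures held 0.1% parasitemia at 2% hematocrit (final), incubated under 5% CO2 at 37 C.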
* marks the source's active call; other numbers are inactive results; i = inactive; u = inconclusive; x = not tested or not shown; + = active, no number; [ ] = remark or other dose. Sampled rows, rich in hits. Any-hit rate of the full collection: about 19%. Unless noted, the call rests on the fitted dose curve; in most records, active means well fitted inhibition curve with a large enough effect; inconclusive means small, poorly fitted or top-dose-only effect, or another doubt; inactive means no such curve, though single readings can be large or run the other way.

SMILES | CHX counter | Shiga toxin inh | Pf growth 96h | Lassa entry inh | Marburg entry inh | Pf growth 48h
CC(=O)Oc1cccc(NC(=O)c2cccc(C(=O)Nc3cccc(OC(C)=O)c3)c2)c1 | -2 | x | u | x | x | 4%
O=C(N/N=C/c1cccc(O)c1)c1cc(-c2ccccc2)nc2ccccc12 | 9 | 22 | 7% | x | x | -13%
COc1ccc(NC(=O)COc2cccc(C(F)(F)F)c2)cn1 | x | x | 0% | -13%[46.1 µM] | u | u
CCOC(=O)c1c(NC(=O)CCN2C(=O)c3ccccc3C2=O)sc(C(=O)OC(C)C)c1C | 1 | 4 | u | -9% | 4% | 2%
O=C(CN(Cc1ccco1)C(=O)CNS(=O)(=O)c1ccccc1)NCc1ccc(F)cc1 | 6 | 13 | -21% | u | 19%[46.1 µM] | 0%
Cc1cc(C(F)(F)F)nn1CC(=O)N(C)c1ccccc1 | -4 | -13 | 36% | -3%[46.1 µM] | -12%[46.1 µM] | 13%
CCOC(=O)C1=C(C)N(c2ccc(C)c(C)c2)C(=O)/C1=C\c1ccco1 | -3 | 17 | u | 2% | -25% | 1%
O=C(COC(=O)C1=COCCO1)Nc1ccccc1OC(F)F | 5 | 20 | 12% | 22% | 2%[46.1 µM] | 18%
Cc1ccc(-c2cc(C(=O)N3CCCCCC3)no2)cc1 | 48* | 102* | u | u | u | 255%
CCCCSc1nnc2c(n1)OC(C)N(C(C)=O)c1ccccc1-2 (stereo not drawn) | x | x | x | 5%[46.1 µM] | 24%[46.1 µM] | x
CN(CC(=O)Nc1ccc(Cl)cc1)C(=O)c1cccc(S(=O)(=O)NCc2ccccc2)c1 | -3 | -22 | 2% | -5% | -10% | 2%
O=C(CSc1nnc(-c2ccc(Br)cc2)n1-c1ccccc1)c1ccccc1 | x | x | x | 1%[46.1 µM] | x | x
O=C1Cc2ccccc2C(=O)N1Nc1ccccc1 | x | x | x | 10% | u | x
O=C(/C=C/c1cccs1)Nc1nccs1 | 41* | 111* | 354% | x | x | 339%
O=C(CCl)Nc1c(C(=O)Nc2ccc3c(c2)OCCO3)oc2ccccc12 | 69* | 84* | u | u | u | -5%
Cn1c(O)c(C(=NCCc2c[nH]c3ccccc23)c2ccccc2)c(=O)n(C)c1=O | -2 | -8 | u | x | x | 9.3µM*
COc1nc(N/N=C/c2ccc(-c3ccccc3[N+](=O)[O-])o2)nc(N2CCOCC2)n1 | 70* | 110* | u | 1% | u | 14%
COc1ccc(N(CC(=O)Nc2cccc(C(F)(F)F)c2)S(C)(=O)=O)cc1 | + | 20 | i | -17% | 6% | 19%
C=Cn1cc[n+](CC(=O)c2ccc(Cl)c(Cl)c2)c1 | -2 | x | -18% | x | x | u
Cc1cc(C)c2c(=O)n(CC(=O)Nc3ccc(Br)c(C)c3)sc2n1 | -2 | 19 | 48% | x | x | 20%
COc1cccc(NC(=O)CN(C)C(=O)c2oc3c(ccc4ccccc43)c2C)c1 | x | x | 0.23µM* | -2% | -30%[46.1 µM] | 0.26µM*
COc1ccccc1OCC(=O)NNc1c2ccccc2nc2ccccc12 | 5 | 14 | 2% | x | x | 4.1µM*
COc1cccc(OCCCCN2CC(C)OC(C)C2)c1 (stereo not drawn) | -4 | 16 | 23% | -2% | -2% | x
CC(C)(C)NC(=O)c1ccccc1NC(=O)c1ccc2c(c1)OCO2 | -4 | -19 | -1%[5.75 µM] | -2%[46.1 µM] | -3%[46.1 µM] | 0%
c1ccc(-c2noc(CC3CCCCC3)n2)cc1 | 31* | 48* | -49%[5.75 µM] | 8%[46.1 µM] | u | 173%
SMILES | CHX counter | Shiga toxin inh | Pf growth 96h | Lassa entry inh | Marburg entry inh | Pf growth 48h
CSCc1c(C(=O)Nc2ccccc2N2CCOCC2)oc2ccccc12 | x | x | -113% | x | x | 12µM*
O=C(O)c1ccc(-c2ccccn2)s1 | 45* | 29* | 21% | 5% | 3%[46.1 µM] | 0%
O=C(N/N=C/C=C/c1ccc2c(c1)OCO2)C(O)c1ccccc1 (stereo not drawn) | 11 | 47* | 25% | -7% | -11% | 2%
S=C(N/N=C1\CCc2ccccc21)NC1CCCCC1 | 32* | 112* | -50% | 2% | u | u
CS(=O)(=O)N1CCC(Oc2ccccc2C(=O)NCCCc2cccnc2)CC1 | 1 | -2 | 9.3µM* | 5%[46.1 µM] | 12%[46.1 µM] | -11%
N#CC1(NC(=O)COc2cc(F)ccc2[N+](=O)[O-])CCCCC1 | x | x | u | 1% | 0% | -28%
COCC(C)n1c(SCC(=O)N2CCCCC2)nc2ccccc2c1=O (stereo not drawn) | -3 | -15 | 0% | -17% | u | -24%
C/C(=N\NC(=O)CCc1c[nH]c2ccccc12)c1cccc([N+](=O)[O-])c1 | -2 | -1 | 23% | u | u | 30%
O=C(CS(=O)(=O)c1ccccc1)Nc1cccnc1 | -2 | -16 | 59% | 19% | u | 13%
Cc1ccc2occ(/C=N/NC(=O)c3ccncc3)c(=O)c2c1 | -4 | -11 | 3.7µM* | x | x | 10%
O=C(COc1coc(CN2CCN(c3ccccc3F)CC2)cc1=O)Nc1ccccc1 | x | x | 30% | 15% | 11%[46.1 µM] | 15%
O=C(/C=C/c1cccnc1)c1ccccc1O | -1 | -15 | -6% | x | x | -2%
Cc1cc(Cl)ccc1OCC(=O)NNC(=O)c1cnccn1 | 17 | 9 | 8.3µM* | -4% | 8%[46.1 µM] | u
c1ccc(CCNc2ncnc3c2cnn3-c2ccccc2)cc1 | 44* | 66* | 36% | u | u | 169%
O=c1cc(-c2ccccc2)nc2nc[nH]n12 | -4 | -12 | 0.29µM* | 9% | 19% | x
CC(C)c1ccc(-c2c(NCCc3ccccc3)c(=O)c2=O)cc1 | 5 | 19 | u | 24%[46.1 µM] | 0%[46.1 µM] | 0%
O=C(COC(=O)c1cccs1)NC1CCCCC1 | 43* | 94* | x | u | 6% | 0%
CC(=O)c1ccc(NS(=O)(=O)c2ccccc2)cc1 | -2 | 14 | u | 7% | 0% | 15%
c1cc2c(nn1)CCc1nonc1-2 | -1 | 11 | 39% | 1% | -4% | 18%
CN(C)S(=O)(=O)c1ccc(-c2csc(N/N=C/c3ccco3)n2)cc1 | 19 | 29 | -22% | 8.9µM* | u | u
Clc1ccc(-n2nnc(-c3cccnc3Cl)n2)cn1 | 35* | 50* | 279% | x | x | 114%
CC(=O)Nc1ccc(S(=O)(=O)N2CCN(C(=O)c3ccco3)CC2)cc1 | 21* | -5 | u | x | x | 45%[0.00184 µM]
N=C1/C(=C\c2ccc(-c3cccc(C(=O)O)c3)o2)C(=O)N=C2SC=C(c3ccccc3)N12 | 26* | 56* | 13% | x | x | 17%
CCc1nc(SCC(=O)c2ccc3c(c2)OCCO3)c2ccccc2n1 | 1 | 14 | 10µM* | u | 17% | u
O=C(Nc1cccc(-c2cn3ccccc3n2)c1)c1cnccn1 | -1 | 15 | 14% | 2% | u | 94%
O=C(CSc1nc2ncccc2[nH]1)c1ccc(F)cc1 | 43* | 28 | 122% | -1% | 11% | 22%

Compound activity: PubChem, National Center for Advancing Translational Sciences (NCATS)
